Screens: PubChem BioAssay, National Center for Advancing Translational Sciences (NCATS)
MmCpn inh: M. maripaludis TRiC chaperonin inhibition; purified Mm-Cpn ATPase, ADP Transcreener TR-FRET; Potency, µM (top dose mostly 76.9 µM), without a hit: top-dose activity, negative = inhibition, hits mostly inhibitors; 330,000 compounds, 0.031% hits; AID 504842; active = well fitted inhibition curve with a large enough effect; inconclusive = small, poorly fitted or top-dose-only effect; also: potency is read from the fitted curve at half-maximal effect; % is scaled to controls: 0 for no effect and ±100 for the full control effect; nearly all actives have a fitted effect of over 80% in size
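Quantitative HTS used 25 nM Mm-CPN and 10 uM ATP in magnesium/KCl Tris buffer, pH 7.4, with 1 mM DTT. Hydrolysis ran 30 min at 37°C; ADP was read by HTRF.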
Rango complex inh: Rango-importin beta binding inhibition. Potency, µM (doses to about 92.2 µM), inactives show top-dose inhibition of complex formation. Q14974. Rango CFP/YFP FRET sensor + importin beta, 45 min. 340,000 compounds, 0.031% hits;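 also: potency is read from the fitted curve at half-maximal effect; 0% = DMSO wells and 100% = buffer wells lacking importin beta; nearly all actives have a fitted effect of over 15% in size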
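Inhibition scored from the CFP 486 nm/YFP 530 nm FRET ratio 45 min after adding 0.125 microM importin beta to 50 nM Rango biosensor preincubated 5 min with compound (room temperature, PBS with DTT, Tween-20, BSA). No-importin wells as positive control.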
PTAP TSG101 blk: blocks PTAP/TSG101 interaction to inhibit HIV-1 budding. Potency, µM (highest dose often 115 µM), for inactives: top-dose activity change, negative = inhibition, actives largely listed as inhibitors. Q99816. AID 493005. Fluorescence polarization, FITC-PTAP peptide / Tsg101 binding. 340,000 tested, under 10 active; active = well fitted inhibition curve with a large enough effect in the main read-out, with a control signal flat, not every such curve was filed as active; inconclusive = small, poorly fitted or top-dose-only effect, or effect the other way, or a change in a side signal; inactive = no such curve, though single readings can be large or run the other way; also: potency is read from the fitted curve at half-maximal effect; % of control where 0% means no effect
Target sequence (Q99816 whole entry, looked up): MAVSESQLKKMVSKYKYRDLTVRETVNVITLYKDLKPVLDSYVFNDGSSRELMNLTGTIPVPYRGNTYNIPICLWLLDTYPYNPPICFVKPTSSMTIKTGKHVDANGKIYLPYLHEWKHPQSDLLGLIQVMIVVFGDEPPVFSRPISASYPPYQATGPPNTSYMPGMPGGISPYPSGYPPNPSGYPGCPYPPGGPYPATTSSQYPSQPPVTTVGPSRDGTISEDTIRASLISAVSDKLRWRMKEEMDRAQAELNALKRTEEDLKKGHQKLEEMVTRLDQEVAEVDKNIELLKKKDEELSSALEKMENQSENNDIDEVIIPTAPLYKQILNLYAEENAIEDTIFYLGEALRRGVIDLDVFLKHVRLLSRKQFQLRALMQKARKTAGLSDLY
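Compounds were pin-transferred onto Tsg101 binding domain (10 uM final) in HEPES pH 7.5 buffer, then FITC-PTAP peptide was added at 50 nM final. After 20 min at RT, polarization reported peptide displacement across a qHTS concentration series.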
D3 ag: D3 dopamine receptor (human) agonism; P35462; D3R DiscoveRx beta-arrestin cells, luminescence, 90 min; max activation, %; 410,000 compounds, 0.58% hits; AID 652048; in the data active = max activation above about 30%; also: 0% is about no effect
Target sequence (P35462 whole entry, looked up): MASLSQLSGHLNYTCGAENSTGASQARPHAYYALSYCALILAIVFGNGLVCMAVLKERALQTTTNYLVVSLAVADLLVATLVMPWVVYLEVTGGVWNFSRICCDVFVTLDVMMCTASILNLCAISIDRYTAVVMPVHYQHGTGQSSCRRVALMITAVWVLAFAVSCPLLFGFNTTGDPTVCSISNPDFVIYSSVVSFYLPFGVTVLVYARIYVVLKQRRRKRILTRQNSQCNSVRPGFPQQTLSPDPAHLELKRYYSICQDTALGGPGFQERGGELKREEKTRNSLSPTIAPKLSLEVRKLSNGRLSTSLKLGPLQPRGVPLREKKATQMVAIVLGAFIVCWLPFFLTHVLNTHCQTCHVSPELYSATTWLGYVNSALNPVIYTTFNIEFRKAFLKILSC
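Cells at 1500/well, incubated overnight, then treated with pinned compounds (dopamine as control) for 90 min at 37 degrees C. DiscoveRx reagent added for 30 - 60 minutes at room temperature; luminescence read.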
DRD3 antagonist: D3 dopamine receptor (human) antagonism | max response, negative = inhibition, % | 360,000 compounds, 2.5% hits | D3R cells, DiscoveRx beta-arrestin luminescence, antagonist mode; active compounds read low | AID 652054 | P35462; in the data active = max response below about -50%; inconclusive = no clear call, values can overlap the other calls; also: % is scaled to controls: 0 for no effect and ±100 for the full control effect
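Cells plated overnight at 1500 cells/well, then exposed to library compounds with dopamine controls for 90 minutes at 37 degrees C. DiscoveRx reagent added for 30–60 minutes at room temperature; luminescence read, quantitative HTS format.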
Rango dissoc inh: inhibition of RanGTP-driven Rango-importin beta dissociation | 340,000 compounds, 0.071% hits | O95149+P62826 | Potency, µM (titrated, usually from 46.1 µM), for inactives: top-dose activity change, negative = inhibition | Biochemical FRET Rango-importin beta, RanGTP-induced dissociation; also: potency is read from the fitted curve at half-maximal effect; % of control where 0% means no effect; nearly all actives have a fitted effect of over 45% in size
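Compounds preincubate 5 min with complex of recombinant Rango and importin beta in PBS with 1 mM DTT. Ran (0.6 uM) loaded with 2 mM GTP plus 0.2 uM RCC1 starts dissociation; FRET is recorded 45 min later.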
The depositor's hits bear a star; ? = inconclusive; · = not tested or not shown; [ ] = another dose, or the depositor's remark. Hits are enriched below; roughly 2.9% of the tested compounds scored in any of these assays. Unless noted, calls follow the shape of the full dose curve.

SMILES	MmCpn inh	Rango complex inh	PTAP TSG101 blk	D3 ag	DRD3 antagonist	Rango dissoc inh
Cn1c(=O)[nH]c(=O)c2c1nc(SCCN1CCCCC1)n2Cc1ccccc1	-1.2%	-0.6%	-0.7%	-3.3	-11.3	-19.3%
CCc1ccc(-n2c(N3CCN(c4ccc(F)cc4)CC3)nc3ccccc3c2=O)cc1	·	·	·	5.6	·	·
CC(/C=N/NC(=O)c1cc(C(C)(C)C)[nH]n1)=C\c1ccccc1	1.9%	-0.5%	-6.8%	-3.4	-54.1*	-5.0%
O=C(c1cc2cc(F)ccc2[nH]1)N1CCN(Cc2ccc3c(c2)OCO3)CC1	-5.5%	-6.4%	-4.5%	-12.7	-86.4*	-8.2%
CCc1nn(CC(=O)NCCCc2ccccc2)c(=O)c2cc3ccccc3n12	·	·	·	0.3	·	·
CCCc1ccc(C2Sc3ccccc3NC3=C2C(=O)c2ccccc23)cc1 (stereo unspecified)	·	·	·	0.1	·	·
OC(CN1CCCCC1)Cn1c2ccc(Cl)cc2c2cc(Cl)ccc21 (stereo unspecified)	-0.1%	-0.5%	-2.0%	-35.0	?	?
Cc1csc2nc(COC(=O)c3ccc(NC(=O)c4ccccc4Br)cc3)cc(=O)n12	·	·	·	-4.1	·	·
Cc1ccc(Nc2nc(N3CCOCC3)nc(N3CCOCC3)n2)cc1	-1.2%	-1.7%	-9.5%	-2.0	9.3	6.2%
CN1C(=O)/C(=C/c2cc(N=Nc3ccccc3)ccc2O)SC1=S	1.0%	5.1%	-9.6%	-0.6	-135.3*	6.9%
CCc1ccc(S(=O)(=O)/N=C2\C=C(Nc3ccc(O)cc3)C(=O)c3ccccc32)cc1	-4.4%	-0.9%	0.5%	-30.1	-89.8*	13.7%
O=C(COc1ccccc1)Nc1nc2c(s1)CCCC2	-0.4%	-1.6%	-0.8%	-13.2	-77.4*	-3.6%
O=C(CN1C(=O)C2(SCC(=O)N2c2cccc(F)c2)c2ccccc21)NCCc1ccccc1 (stereo unspecified)	·	·	·	-1.6	·	·
Oc1c(CN2CCCCC2)cc(Br)c2cccnc12	-0.4%	1.9%	-12.0%	-28.8	-74.4*	-12.8%
COC(=O)c1c(-c2ccc(Cl)cc2)noc1N1CCN(c2ccccc2OC)CC1	·	·	·	28.3	·	·
Cc1oc2ncn(CC(C)C)c(=O)c2c1C(=O)NCCCN(C)Cc1ccccc1	·	·	·	-13.3	·	·
CCOC(=O)C1(CCOc2ccccc2)CCN(Cc2ccc3c(c2)OCCO3)CC1	-1.0%	3.3%	-6.6%	0.0	-56.1*	11.0%
CCCCC(=O)N(C)c1c(CC)nc2c(OCCC3CCCCC3)cccn12	·	·	·	-28.1	-71.1*	·
CC(=O)c1cccc(CN2CCN(CCc3ccccc3)C(CCO)C2)c1 (stereo unspecified)	-0.2%	-1.4%	-0.3%	-17.5	?	-1.3%
CC1(C(=O)Nc2cnc3ccccc3c2)CCN1CCOc1ccccc1 (stereo unspecified)	·	·	·	0.0	0.0	·
COc1ccc(C(CCN2CCN(c3ccccc3)CC2)c2c(O)cc(OC)cc2OC)cc1 (stereo unspecified)	2.1%	0.2%	·	-64.7	-112.2*	-3.9%
CCc1ccccc1N1CSC2=C(C#N)C(c3cc(OC)c(OC)cc3OC)CC(=O)N2C1 (stereo unspecified)	-17.2%	0.3%	-0.5%	-1.3	-67.9*	1.1%
CC(C)c1ccc(NC(=O)c2cc3c(s2)-c2ccccc2SC3)cc1	·	·	·	4.2	·	·
CN1CCN(C(=O)/C(=C\c2ccccc2)c2ccccc2)CC1	0.2%	0.3%	-4.7%	2.5	-54.6*	0.2%
CCOc1ccc(NS(=O)(=O)c2ccc(C(=O)N3CCCCC3)cc2)cc1	-0.6%	-9.3%	0.1%	4.1	11.6	1.1%
SMILES	MmCpn inh	Rango complex inh	PTAP TSG101 blk	D3 ag	DRD3 antagonist	Rango dissoc inh
Cc1cc(N2C(=O)CC(N3CCN(C(c4ccccc4)c4ccccc4)CC3)C2=O)no1 (stereo unspecified)	-0.2%	-1.0%	2.2%	-5.4	-55.1*	14.0%
COc1cccc(NC(=O)C(=O)NCCc2sc(-c3cccc(C)c3)nc2C)c1	·	·	·	29.5	·	·
COc1ccc(Cl)cc1Nc1nc(C)cc(=O)[nH]1	-0.2%	-2.1%	0.3%	-14.6	-81.0*	1.7%
O=S(=O)(NCCc1nnc2ccc(SCc3ccc(C(F)(F)F)cc3)nn12)c1ccccc1	·	·	·	7.4	·	·
CCCOc1ccc(C2=NC(c3ccc(F)cc3)=Nc3ccc(OC)cc3N2)cc1	·	·	·	-8.7	·	·
CC1CCCN(S(=O)(=O)c2cnc[nH]2)C1 (stereo unspecified)	-0.4%	0.9%	-7.4%	32.6*	-16.3	-8.8%
CN=c1scc(-c2cccs2)n1/N=C/c1ccc(O)c(O)c1O	0.4%	1.1%	0.4%	169.5*	2.6	1.1%
COc1ccc2[nH]c(=O)c(C(c3nnnn3C3CCCC3)N3CCN(Cc4ccc5c(c4)OCO5)CC3)cc2c1 (stereo unspecified)	1.4%	?	-2.9%	-25.4	-53.8*	-10.0%
COc1cccc(C(=O)Nc2ccc3nc4n(c(=O)c3c2)CCCC4)c1	2.5%	-4.0%	-1.7%	22.4	9.6	5.2%
NC(=O)c1ccc(Cc2ncc(C(F)(F)F)cc2Cl)s1	-21.7%	-0.6%	-2.4%	-2.2	0.0	15.0%
COc1ccc(C(=S)Nc2ccc(C)cc2)cc1	-4.6%	0.5%	0.4%	-11.0	-67.4*	-0.9%
CS(=O)(=O)c1ccc(S(=O)CC(=O)OCc2ccccc2)c([N+](=O)[O-])c1 (stereo unspecified)	2.4%	-2.7%	-0.9%	-29.2	-90.2*	5.2%
O=c1cc(CO)oc(C(Nc2ccccn2)c2cccc(F)c2)c1O (stereo unspecified)	-0.6%	1.9%	-1.9%	0.7	?	13.3%
COc1ccc(Cl)cc1Cn1c(C)c(C(=O)NCc2ccc(C#N)cc2)sc1=O	·	·	·	-1.4	-50.3*	·
O=C1/C(=C\c2cccs2)CCC/C1=C\c1cccs1	·	·	·	5.3	·	·
COc1ccc(NS(=O)(=O)c2ccc3oc(Nc4ccc5c(c4)OCCO5)nc3c2)cc1	1.2%	-0.2%	-2.3%	4.7	-56.3*	9.8%
CC(C)C#Cc1ccc2c(c1)O[C@@H](CN(C)C(=O)c1cnccn1)[C@@H](C)CN([C@@H](C)CO)S2(=O)=O	·	·	·	0.7	-16.2	·
C/C(N)=N\S(=O)(=O)c1ccc(Cl)cc1	-0.7%	-2.3%	-9.6%	-2.2	4.5	10.5%
Cc1c(C(=O)N2CCC(C)CC2)c(S(=O)(=O)NCc2ccc(Cl)cc2)c(C)n1C	·	·	·	-14.4	·	·
CCc1ccc(CNC(=O)c2nn(-c3ccc(OC)c(Cl)c3)c(=O)c3c2c2ccccc2n3C)cc1	·	·	·	-2.0	·	·
Cc1cc(C(=O)N2CCCC(N3CCN(c4cccc(C(F)(F)F)c4)CC3)C2)no1 (stereo unspecified)	-2.3%	-2.9%	-3.6%	-0.7	13.9	5.2%
CCN(CCn1cccn1)Cc1ccccc1OCC(O)CN1CCc2ccccc2C1 (stereo unspecified)	3.9%	-0.4%	2.6%	-20.3	-57.7*	-1.2%
CCC(=O)OC(OP(=O)(CCCCc1ccccc1)CC(=O)N1C[C@H](C2CCCCC2)C[C@H]1C(=O)O)C(C)C (stereo partly specified)	·	·	·	11.9	·	·
C=C(C)Cn1c2ccc(NC(=S)NCc3ccccc3F)cc2c(=O)n1C	·	·	·	-11.5	-52.0*	·
